A number with no mark means an inactive call. The source made the active and inactive calls. Rule as the data show it, unless noted: active = inhibition above about 33%; inactive = the rest.

Assay [1] in a line: StAR promoter reporter inhibitors, counter-screen for LRH-1 inverse agonist project, cell-based, luminescence, high throughput (AID 651611; in the data active = inhibition above about 28%). As to conditions: StAR promoter luciferase reporter counterscreen, at 3.6 µM, hits give high values. A general note: Counterscreens check selectivity or assay interference.
Assay [2] deals with Nuclear receptor subfamily 5 group A member 2 (Homo sapiens) (UniProt O00482). The assay is described as follows: LRH-1 (NR5A2) inverse agonists, retest, confirmation, cell-based, luminescence (AID 651613; in the data active = inhibition above about 42%;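 also: HEK293T cells co-transfected with LRH-1 and StAR promoter luciferase reporter; 0% = vehicle wells and 100% = parental cells lacking receptor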). The settings on record: cell-based LRH-1 luciferase reporter, inverse agonism; at 3.6 µM; hits give high values. (In general: Reporter assays use an easily measured gene product as a stand-in for the process of interest.)
Nuclear receptor subfamily 5 group A member 2 (Homo sapiens), sequence (O00482 whole entry, looked up): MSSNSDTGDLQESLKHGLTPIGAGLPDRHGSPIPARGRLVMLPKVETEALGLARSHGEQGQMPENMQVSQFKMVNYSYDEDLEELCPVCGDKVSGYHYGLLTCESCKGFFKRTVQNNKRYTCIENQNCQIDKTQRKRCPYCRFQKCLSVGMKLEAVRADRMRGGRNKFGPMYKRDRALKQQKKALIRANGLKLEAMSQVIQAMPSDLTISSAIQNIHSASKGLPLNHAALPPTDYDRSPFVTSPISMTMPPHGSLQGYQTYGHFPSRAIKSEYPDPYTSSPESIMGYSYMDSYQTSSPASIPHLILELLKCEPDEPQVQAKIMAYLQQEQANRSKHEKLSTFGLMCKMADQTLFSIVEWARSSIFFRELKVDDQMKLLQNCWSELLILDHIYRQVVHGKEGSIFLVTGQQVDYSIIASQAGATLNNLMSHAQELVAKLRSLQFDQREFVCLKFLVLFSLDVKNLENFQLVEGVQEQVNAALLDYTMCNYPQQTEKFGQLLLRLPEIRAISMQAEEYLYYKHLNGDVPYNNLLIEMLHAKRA

For assay [3], the target named is Steroidogenic factor 1 (Homo sapiens) (UniProt Q13285). The assay is described as follows: SF1 (NR5A1) inverse agonists, counter-screen for LRH-1 inverse agonist project, cell-based, luminescence, high throughput (AID 651614; in the data active = inhibition above about 44%;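 also: cells cotransfected with StAR promoter reporter and SF1 expression vector; 0% = vehicle on cells with receptor and 100% = vehicle on cells lacking receptor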). As to conditions: cell-based SF1 luciferase reporter, at 3.6 µM, hits give high values.
Steroidogenic factor 1 (Homo sapiens), sequence (Q13285 whole entry, looked up, the tested form may be a part): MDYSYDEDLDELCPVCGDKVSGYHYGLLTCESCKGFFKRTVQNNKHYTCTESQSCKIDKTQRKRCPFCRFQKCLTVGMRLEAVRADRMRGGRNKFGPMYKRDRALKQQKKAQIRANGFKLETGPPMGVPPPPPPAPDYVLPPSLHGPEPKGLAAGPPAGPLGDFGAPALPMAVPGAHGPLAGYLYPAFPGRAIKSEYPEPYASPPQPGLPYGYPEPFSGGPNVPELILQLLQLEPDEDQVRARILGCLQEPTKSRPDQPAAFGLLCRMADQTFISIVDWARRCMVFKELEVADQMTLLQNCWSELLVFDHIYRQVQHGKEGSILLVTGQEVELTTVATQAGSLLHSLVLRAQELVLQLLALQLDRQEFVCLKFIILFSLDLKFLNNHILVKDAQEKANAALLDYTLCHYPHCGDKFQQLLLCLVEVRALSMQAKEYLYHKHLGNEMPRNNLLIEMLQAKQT
A short description of assay [4]: VP16 transactivation reporter inhibitors, counter-screen for LRH-1 inverse agonist project, cell-based, luminescence, high throughput (AID 651615). As to conditions: Gal4-VP16 luciferase reporter cells, at 3.6 µM, hits give high values.

What is called inhibition is the relative decrease from the control value, in per cent. Turning to `Cc1[nH][nH]c(=O)c1N=Nc1ccc(S(N)(=O)=O)cc1`, the inhibition in assay [1] is 20.7%; in assay [2], 52.1% (active); in assay [3], 51.5% (active); in assay [4], 6.39%.

As for `CCc1ccccc1NC(=O)CSc1nnc([C@@H]2CCCN2C(=O)OC(C)(C)C)o1`, the inhibition in assay [1] was 16.4%; in assay [2] it was 50.5% (active); in assay [3], 59% (active); in assay [4], -8.78%.

On to `O=C(Nc1cccnc1)c1ccc([N+](=O)[O-])s1`, for which the inhibition was 25.4% in assay [1], 43.8% (active) in assay [2], 51% (active) in assay [3] and 11.1% in assay [4].

Turning to `COc1ccc(CCNC(=O)CSc2nn3c(=O)c(C)nnc3s2)cc1OC`, the inhibition in assay [1] was 8.26%; in assay [2], 57.5% (active); in assay [3], 47.2% (active); in assay [4], -10.1%.

Regarding `CCCOc1ccc(NC(=O)CC2C(=O)N(C)C(=S)N2Cc2ccc3c(c2)OCO3)cc1` (stereo unspecified), the inhibition is 6.7% in assay [1], 57.6% (active) in assay [2], 53.2% (active) in assay [3] and 5.2% in assay [4].

For `COC(=O)Cc1sc(-c2ccccn2)nc1-c1ccccc1`, the inhibition in assay [1] was 11.6%; in assay [2] it was 61.7% (active); in assay [3], 58.9% (active); in assay [4], -7.62%.

`Nn1c(SCC(=O)Nc2c(F)cc(F)cc2Br)nnc1C1CCCCC1`: the inhibition was 6.71% in assay [1], 38.9% in assay [2], 27.5% in assay [3] and -6% in assay [4].

As for `O=C(CSC1=NCCS1)N1CCN(c2ccc(Cl)cc2)CC1`, the inhibition in assay [1] was 8.14%; in assay [2], 56.3% (active); in assay [3] it was 53.3% (active); in assay [4] it was 18.2%.

`CCOc1ccc(NC(=O)CSc2nncc(=O)n2N)cc1`: the inhibition in assay [1] is 12.1%; in assay [2], 64.5% (active); in assay [3], 43.6% (active); in assay [4], -9.32%.

`CS(=O)(=O)N1CCN(c2ccccc2NC(=O)c2ccc([N+](=O)[O-])o2)CC1`: the inhibition was 11.6% in assay [1], 57.4% (active) in assay [2], 55.3% (active) in assay [3] and -20.1% in assay [4].

`CS(=O)(=O)N1CCCC(c2nc(-c3ccc(S(=O)(=O)NCc4ccccc4)cc3)no2)C1` (stereo unspecified): the inhibition in assay [1] was -1.45%; in assay [2], 54.5% (active); in assay [3], 52.7% (active); in assay [4] it was 37.8% (active).

As for `Cc1ccc(NC(=O)CNNC(=O)c2cccc([N+](=O)[O-])c2)cc1[N+](=O)[O-]`, the inhibition in assay [1] is 2.1%; in assay [2], 34.6%; in assay [3], 31.3%; in assay [4], -5.02%.

With `O=C(Nc1ccc(S(=O)(=O)N2CCOCC2)cc1)c1cccc([N+](=O)[O-])c1`, the inhibition is -6.54% in assay [1], 56.9% (active) in assay [2], 50.2% (active) in assay [3] and -5.35% in assay [4].

As to `Clc1ccccc1-c1nnc2sc(-c3ccc(Br)o3)nn12`, the inhibition in assay [1] is 5.07%; in assay [2], 43.5% (active); in assay [3] it was 54.5% (active); in assay [4], -2.86%.

With `CCOc1ccc(Br)cc1/C(C)=N\NC1=NCCN1`, the inhibition was 1.83% in assay [1], 36.8% in assay [2], 36.7% in assay [3] and 33.2% (active) in assay [4].

On to `CN1C(=O)NC(c2ccccc2[N+](=O)[O-])C2=C1CC(C)(C)CC2=O` (stereo unspecified), for which the inhibition in assay [1] is 3.55%; in assay [2] it was 19%; in assay [3], -6.97%; in assay [4], 0.8%.

For the compound `CC(=O)N[C@@H](Cc1c[nH]c2ccccc12)C(=O)OCC(=O)Nc1ccc2c(c1)OCO2`, the inhibition in assay [1] is -1.82%; in assay [2] it was 53.1% (active); in assay [3], 56.8% (active); in assay [4] it was -4.65%.

Turning to `O=C(CSc1nnnn1C1CCCC1)Nc1ccc2c(c1)OCCO2`, the inhibition in assay [1] was -0.49%; in assay [2], 44.7% (active); in assay [3], 42.3%; in assay [4], -30.9%.

In the case of `O=C(NCc1ccco1)c1nn(-c2ccccc2)c(=O)c2ccccc12`, the inhibition in assay [1] is 19.6%; in assay [2], 57% (active); in assay [3] it was 53.4% (active); in assay [4], -14.1%.

Take `O=C(COc1cccc2c1CCNC2=O)Nc1cccc(C(F)(F)F)c1`: the inhibition in assay [1] is 5.78%; in assay [2] it was 52.5% (active); in assay [3], 29.9%; in assay [4], -20.7%.

Regarding `CC(C)CNC(=O)COC(=O)c1c2c(nc3ccccc13)/C(=C/c1cccs1)CC2`, the inhibition was -15.9% in assay [1], 4.19% in assay [2], -12.8% in assay [3] and -8.73% in assay [4].

On to `COc1ccc(CCNC(=O)CSc2nc(O)c(CCC(C)C)c(=O)[nH]2)cc1OC`, for which the inhibition in assay [1] is 2.2%; in assay [2] it was 61.7% (active); in assay [3] it was 50.4% (active); in assay [4], -12.8%.

Take `COC(=O)c1ccc(NC(=O)CSc2nn3c(=O)c(C)nnc3s2)cc1`: the inhibition in assay [1] was 5.82%; in assay [2], 61.3% (active); in assay [3], 56.4% (active); in assay [4], -11.6%.

As to `O=C(CN1C(=O)C(c2ccc(F)cc2)=NC12CCCC2)Nc1ccc(F)cc1`, the inhibition in assay [1] is 23.4%; in assay [2], 52.2% (active); in assay [3], 49.4% (active); in assay [4], 38.4% (active).

For the origin of these results see PubChem BioAssay.
